Screening results from PubChem.
In the library only some 22% were active in any assay of this set; here they are far more common.
CHX counter = affects cycloheximide protein synthesis inhibition readout, counter-screen | 300,000 tested, 12% active | AID 2314 | max response, % | cell reporter, cycloheximide protein synthesis inhibition counterscreen; in the data active = max response mostly above about 13%, no sharp cut-off; inactive = mostly below about 14%; note: read at 38.3 µM for the half of the compounds with a filed dose; 0% is about no effect
Pf growth 96h = P. falciparum growth inhibition at 96 hour, primary screen for plastid delayed-death inhibitors | P. falciparum luciferase reporter growth, 96 h | 320,000 tested, 6.9% active | AID 504834 | Potency, µM (series often up to 28.7 µM), inactives show at the highest dose activity change, negative = inhibition, hits mostly inhibitors; note: potency is the fitted concentration of half-maximal effect; % is set by controls: 0 for no effect and ±100 for the full control effect
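Plates of compound plus infected erythrocytes (2% hematocrit, 0.05% parasitemia final) incubate 96 hours, 37 C, 5% CO2. Detection reagent added; reduced luminescence from the parasites' luciferase reporter flags inhibition.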
Pf growth 48h = P. falciparum growth inhibition at 48 hours (one generation); P. falciparum luciferase growth in erythrocytes, 48 h; Potency, µM (titrated, usually from 28.7 µM), for the others: at the highest dose activity change, negative = inhibition, most hits filed as inhibitors; 310,000 tested, 5.9% active; note: potency is the fitted concentration of half-maximal effect; % is set by controls: 0 for no effect and ±100 for the full control effect
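Luciferase-expressing parasites in RBCs, 2% Hct / 0.1% parasitemia final; RPMI 1640 + 0.5% Albumax; 37 C, 5% CO2, one generation; luminescence read-out, lower signal = inhibition.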
Shiga inhibitor = Shiga toxin inhibition; Vero cells, Shiga toxin protein synthesis inhibition reporter; inhibition, % at 38.7 µM; 290,000 tested, 9.2% active; AID 2315; in the data active = inhibition mostly above about 28%, no sharp cut-off; inactive = mostly below about 43%; note: 0% is about no effect
LmPK inh = inhibitors of Leishmania mexicana pyruvate kinase | Q27686 | 290,000 tested, 0.37% active | purified LmPK, Kinase-Glo ATP luminescence, 1 h | Potency, µM (series often up to 57.5 µM), inactives show at the top dose activity change, negative = inhibition, hits mostly inhibitors; note: potency is the fitted concentration of half-maximal effect; % is set by controls: 0 for no effect and ±100 for the full control effect
Target sequence (Q27686 whole entry, looked up): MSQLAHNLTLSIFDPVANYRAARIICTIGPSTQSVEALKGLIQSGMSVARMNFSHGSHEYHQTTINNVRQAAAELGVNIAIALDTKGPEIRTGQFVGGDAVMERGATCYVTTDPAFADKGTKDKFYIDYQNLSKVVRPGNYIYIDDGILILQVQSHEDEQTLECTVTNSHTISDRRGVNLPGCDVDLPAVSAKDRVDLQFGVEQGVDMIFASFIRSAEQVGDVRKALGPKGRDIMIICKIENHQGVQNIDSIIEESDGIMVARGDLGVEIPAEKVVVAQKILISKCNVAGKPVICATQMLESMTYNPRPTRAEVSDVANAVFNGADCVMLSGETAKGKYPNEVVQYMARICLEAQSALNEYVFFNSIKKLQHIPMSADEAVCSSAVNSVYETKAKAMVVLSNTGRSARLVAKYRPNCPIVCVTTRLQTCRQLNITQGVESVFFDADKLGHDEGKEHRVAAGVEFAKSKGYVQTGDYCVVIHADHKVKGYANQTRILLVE
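Kinase-Glo luminescence read after 1 h RT reaction of 0.1 nM LmPK with 0.5 mM PEP and 0.1 mM ADP. Activity scaled between uninhibited and enzyme-free controls.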
The depositor's hits bear a star. Unless noted, calls come from the whole dose curve; as a rule, active = well fitted inhibition curve with a large enough effect; inconclusive = small, poorly fitted or top-dose-only effect, or another doubt; inactive = no such curve, though single readings can be large or run the other way.

For CC(Nc1ccc(Cl)cc1)c1cc(Cl)ccc1O (centres undefined) the results were CHX counter -1.3, Pf growth 96h 13.3%, Pf growth 48h 9.28µM*, Shiga inhibitor -2.3 and LmPK inh 7.7%.
`O=C(NCCC1CC1(Cl)Cl)c1ccc([N+](=O)[O-])cc1` (centres undefined) gave CHX counter 24.6*, Pf growth 96h 19.6%, Shiga inhibitor 44.3 and LmPK inh -4.0%.
For COC(C[C@H](O)C[C@H](O)[C@H](C)OCc1ccccc1)OC the results were CHX counter 1.5, Pf growth 96h 91.8%, Pf growth 48h 49.7%, Shiga inhibitor -3.2 and LmPK inh -6.8%.
Screening Cc1ccc(-c2nc3[nH]c(=O)cc(NC(=O)c4cccs4)n3n2)cc1 returned CHX counter -3.6, Pf growth 96h inconclusive, Pf growth 48h inconclusive, Shiga inhibitor -2.1 and LmPK inh inconclusive.
Cc1ccc([N+](=O)[O-])cc1 was read as Pf growth 96h 43.8% and Pf growth 48h 44.6%.
Screening Cc1cccc(NC(=O)CCC2CCN(Cc3nccs3)CC2)c1 returned CHX counter 8.5, Pf growth 96h 9.28µM*, Pf growth 48h -25.1%, Shiga inhibitor 26.6 and LmPK inh -10.4%.
Screening COc1ccc(CN2CN(S(=O)(=O)c3ccccc3)c3nc4ccccc4nc32)cc1 returned CHX counter 33.2*, Pf growth 96h inconclusive, Pf growth 48h inconclusive, Shiga inhibitor 112.2* and LmPK inh 0.1%.
Screening N/C(=N/OCC(=O)Nc1cccc2ccccc12)c1nonc1N returned CHX counter -1.7, Pf growth 96h inconclusive, Pf growth 48h -4.7%, Shiga inhibitor -8.0 and LmPK inh 0.4%.
Screening COCCOC(=O)c1c(C)n(C)c2ccc(OC(=O)c3c(OC)cccc3OC)cc12 returned CHX counter 9.1, Pf growth 96h inconclusive, Pf growth 48h 1.85µM*, Shiga inhibitor -2.7 and LmPK inh -1.4%.
For C/C(=N\NC(=O)c1cc(-c2cccs2)nc2ccccc12)c1ccccn1 the results were CHX counter 8.0, Pf growth 96h inconclusive, Pf growth 48h inconclusive, Shiga inhibitor -3.3 and LmPK inh -1.3%.
`NC(=O)C1CCN(C(=O)Nc2csc3ccccc23)CC1` gave CHX counter 0.9, Pf growth 96h 8.0%, Pf growth 48h -0.9%, Shiga inhibitor -5.7 and LmPK inh 0.0%.
For Cc1cc(C)c(C(=O)c2ccc(C(=O)N(C(C)C)C(C)C)cc2)c(C)c1 the results were CHX counter 1.5, Pf growth 96h inconclusive, Shiga inhibitor 5.2 and LmPK inh 0.2%.
For Cc1cc(C)c(C#N)c(SC(F)F)n1 the results were CHX counter -2.8, Pf growth 96h 0.0%, Pf growth 48h 17.8%, Shiga inhibitor -19.3 and LmPK inh -2.3%.
Screening CCC(=O)N1c2ccccc2NC2=C(C(=O)CC(C)(C)C2)C1c1ccc(O)c(OC)c1 (centres undefined) returned CHX counter -1.0, Pf growth 96h 11.4%, Pf growth 48h 10.6%, Shiga inhibitor 8.2 and LmPK inh -4.2%.
Screening CCCCN1C(=O)NC(=O)C2(Cc3c(nc4ccccn4c3=O)N3CCc4ccccc4C32)C1=O (centres undefined) returned CHX counter -0.8, Pf growth 96h -56.9%, Pf growth 48h inconclusive, Shiga inhibitor 50.0 and LmPK inh -0.3%.
`COc1ccc(C(=O)Nc2ccccn2)cc1` gave CHX counter -4.4, Pf growth 96h 6.8%, Pf growth 48h -1.6%, Shiga inhibitor 8.6 and LmPK inh 0.5%.
For CCCN(CC(=O)Nc1cc(Cl)ccc1Cl)C(=O)CN1C(=O)C2CCCCC2C1=O (centres undefined) the results were CHX counter -5.6, Pf growth 96h inconclusive, Pf growth 48h -10.2%, Shiga inhibitor 14.9 and LmPK inh -2.9%.
O=C1CC(c2ccccc2)c2cc(O)ccc2O1 (centres undefined) was read as CHX counter -2.1, Pf growth 96h 10.4µM*, Pf growth 48h -14.2%, Shiga inhibitor -2.6 and LmPK inh 5.6%.
For CCOc1cc2c(cc1OCC)-n1cccc1C(c1ccccc1OC)NC2 (centres undefined) the results were CHX counter -2.4, Pf growth 96h 0.0%, Pf growth 48h 10.4µM*, Shiga inhibitor -18.8 and LmPK inh 5.1%.
COc1ccc(CN(C(=O)c2nsc(Cl)c2Cl)C(C(=O)NC2CCCCC2)c2ccc(OC)cc2)cc1 (centres undefined) was read as CHX counter -2.2, Pf growth 96h inconclusive, Pf growth 48h inconclusive, Shiga inhibitor -3.6 and LmPK inh 3.5%.
`Cc1c(NC(=O)c2cccs2)cccc1[N+](=O)[O-]` gave CHX counter 2.5, Pf growth 96h 0.0%, Pf growth 48h 20.3%, Shiga inhibitor -4.4 and LmPK inh 2.4%.
`CC1CN(C(=O)C2(C)CC2(Br)Br)CC(C)O1` (centres undefined) gave CHX counter 0.5, Pf growth 96h 12.7%, Pf growth 48h 8.9%, Shiga inhibitor -3.6 and LmPK inh -5.2%.
Screening CC1CCc2sc(C(=O)N/N=C/c3ccc(O)cc3)cc2C1 (centres undefined) returned CHX counter 44.6*, Pf growth 96h 44.5%, Pf growth 48h -1.8%, Shiga inhibitor 53.9* and LmPK inh 6.7%.
Screening COc1ccc2nc(NC(=O)C3CCN(S(=O)(=O)c4cnc[nH]4)CC3)sc2c1 returned CHX counter -3.6, Pf growth 96h 2.2%, Pf growth 48h -26.7%, Shiga inhibitor -8.3 and LmPK inh -7.7%.
`CCOC(=O)C1(CCOc2ccccc2)CCN(Cc2cccc3nonc23)CC1` gave CHX counter 5.6, Pf growth 96h 2.6%, Pf growth 48h inconclusive, Shiga inhibitor 14.0 and LmPK inh 1.2%.
CCC1(C)Cc2nc3[nH]c(=S)n(-c4ccccc4)c(=O)c3cc2CO1 (centres undefined) was read as CHX counter 0.9, Pf growth 96h 7.38µM*, Pf growth 48h -6.3%, Shiga inhibitor -3.1 and LmPK inh -2.6%.
`COc1ccc(CC(=O)NCc2csc(-c3cccs3)n2)cc1OC` gave CHX counter -1.7, Pf growth 96h inconclusive, Pf growth 48h -22.4%, Shiga inhibitor 12.4 and LmPK inh 1.1%.
`NC(=O)C1CCN(c2ccnc3cc(Cl)ccc23)CC1` gave CHX counter 1.0, Pf growth 96h 11.7µM*, Pf growth 48h inconclusive, Shiga inhibitor 2.7 and LmPK inh 0.0%.
N#C/C(=C\c1cccnc1)C(=O)Nc1ccccc1 was read as CHX counter 17.9*, Pf growth 96h -4.2%, Pf growth 48h 30.4%, Shiga inhibitor 19.3 and LmPK inh 2.1%.
CCCOc1ccccc1/C=C(\C#N)C(=O)Nc1cccnc1 was read as CHX counter 34.3*, Pf growth 96h 63.0%, Pf growth 48h 34.6%, Shiga inhibitor 78.3* and LmPK inh -22.2%.
COc1ccc(C2OC(=O)CC2C(=O)NCc2ccc(Cl)cc2)cc1OC (centres undefined) was read as CHX counter 34.0*, Pf growth 96h 39.0%, Pf growth 48h 107.6%, Shiga inhibitor 84.6* and LmPK inh -3.0%.
Screening S=C(NCc1ccccc1)NN1CCOCC1 returned CHX counter -1.1, Pf growth 96h 0.0%, Pf growth 48h 1.3%, Shiga inhibitor 8.6 and LmPK inh 0.1%.
Screening COCc1cc(CNC(=O)C2CCC(=O)N(Cc3cccc(OC)c3)C2)[nH]n1 (centres undefined) returned CHX counter 0.6, Pf growth 96h -4.1%, Pf growth 48h 8.7%, Shiga inhibitor -2.9 and LmPK inh -3.2%.
